In the library only some 6.7% were active in any assay of this set; here they are far more common.
Pf Dd2 growth: blocks growth of Plasmodium falciparum Dd2 parasites | P. falciparum Dd2 growth, SYBR Green, 72 h; active compounds read low | actives 2.3% (n = 94,000) | AID 1159554 | activity change, % at 10 µM; in the data active means activity change below about -80%; inconclusive means no clear call, values can overlap the other calls
T cruzi growth-1: T. cruzi proliferation inhibition. AID 624255. inhibition, % at 8.34 µM. T. cruzi beta-gal in NIH3T3, GalScreen luminescence, 90 h. actives 5.9% (n = 77,000);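 active means mean inhibition above about 93%, with at least 55% of replicates each passing it, limit read from the data, passing the limit was not always enough; inconclusive means only one of those two conditions holds; inactive means neither condition holds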
C diff HTS: blocks growth of Clostridium difficile | growth activity, negative = inhibition, % at 16 µg/mL (by protocol) | actives 0.25% (n = 86,000) | Clostridium difficile clinical isolate growth, OD600, 24 h; active compounds read low;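 active means mean growth activity at or below -80% and every replicate also at or below -80%; inconclusive means mean at or below -80% but some replicate above -80%; inactive means mean growth activity above -80%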
T cruzi growth-2: Trypanosoma cruzi proliferation inhibition; actives 72% (n = 5,600); shares compounds with T cruzi growth-1; T. cruzi beta-gal in NIH3T3, GalScreen luminescence, 90 h; inhibition, % at 8.35 µM;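 active means mean replicate inhibition above about 95% and at least 55% of replicates individually reaching it, limit read from the data; inconclusive means only one of the two criteria is met; inactive means neither criterion is met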
T cruzi growth-3: inhibitors of T. cruzi proliferation; shares compounds with T cruzi growth-1; T. cruzi beta-gal in NIH3T3, GalScreen luminescence, 90 h; inhibition, % at 2.09 µM; actives 21% (n = 5,600); AID 651740;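 active means mean inhibition above about 95%, with at least 55% of replicates also reaching it, limit read from the data; inconclusive means meets just one of the two conditions; inactive means meets neither condition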
3T3 cytotox: NIH/3T3 (mouse) viability loss. shares compounds with T cruzi growth-1. NIH/3T3 viability, CellTiter-Glo ATP luminescence, 90 h. cytotoxicity (signal decrease), % at 8.35 µM. actives 14% (n = 5,600). AID 651742;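 active means mean signal decrease across replicates above about 35% based on untreated-well scatter, with enough replicates individually passing, limit read from the data; inconclusive means no rule stated though some were filed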
NIH3T3 tox 2: NIH/3T3 (mouse) viability loss. shares compounds with T cruzi growth-1. NIH/3T3 viability, CellTiter-Glo ATP luminescence, 90 h. inhibition, % at 24.9 µM. actives 56% (n = 5,600). AID 651744;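 active means mean loss of cell viability signal at or above a set limit, and enough replicates individually reaching it; inconclusive means meets only the mean limit or only the replicate share; inactive means meets neither condition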
Each line names hits and unclear results; the compound was inactive in the other large screens (follow-up assays come after a bar, where shown).

Cc1ccc(S(=O)(=O)Nc2ccc3c(c2)C(=O)N([C@@H](C)CO)C[C@@H](C)[C@H](CN(C)S(=O)(=O)c2ccc(C)cc2)OCCCC[C@@H](C)O3)cc1	T cruzi growth-1 101 (no result: C diff HTS) | T cruzi growth-2 102 | T cruzi growth-3 inconclusive | 3T3 cytotox inactive | NIH3T3 tox 2 inactive
O=C(c1cccc(F)c1)N1CCCCN2[C@H](CO)[C@H](c3ccc(-c4ccccc4)cc3)[C@H]2C1	T cruzi growth-1 103 | T cruzi growth-2 109 | T cruzi growth-3 inactive | 3T3 cytotox inactive | NIH3T3 tox 2 88
O=C(Cc1ccccn1)NCC[C@H]1CC[C@@H](NS(=O)(=O)c2ccccc2)[C@H](CO)O1	none
C[C@@H]1CN([C@@H](C)CO)C(=O)c2cccc(NS(=O)(=O)c3cn(C)cn3)c2O[C@@H]1CN(C)C(=O)NC1CCCCC1	none
N#Cc1ccc(-c2ccc3c(c2)[C@H]2[C@H](CCN2Cc2ccc4c(c2)OCO4)[C@H](CO)N3)cc1	T cruzi growth-1 inconclusive, C diff HTS -96 | T cruzi growth-2 106 | T cruzi growth-3 inactive | 3T3 cytotox inactive | NIH3T3 tox 2 105
CC(C)NC(=O)Nc1ccc2c(c1)C(=O)N([C@@H](C)CO)C[C@@H](C)[C@@H](CN(C)S(=O)(=O)c1cccs1)OCCCC[C@H](C)O2	none (no result: Pf Dd2 growth, T cruzi growth-1)
N#C[C@H]1[C@H](c2ccccc2)[C@@H](CO)N1S(=O)(=O)c1cccc(F)c1	none
COc1ccc(NC(=O)Nc2ccc3c(c2)C(=O)N([C@@H](C)CO)C[C@@H](C)[C@H](CN(C)S(=O)(=O)c2ccc(OC)cc2)OCCCC[C@H](C)O3)cc1	none
Cc1ccc(S(=O)(=O)NCC[C@H]2CC[C@@H](NC(=O)c3cccnc3)[C@@H](CO)O2)cc1	none
COc1cccc(C#Cc2ccc3c(c2)[C@H]2[C@H](CCN2S(=O)(=O)c2ccc(C)cc2)[C@H](CO)N3)c1	none (no result: T cruzi growth-1)
COc1ccc(NC(=O)N(C)C[C@@H]2OCc3ccccc3-c3c(n(C)c4ccccc34)C(=O)N([C@@H](C)CO)C[C@H]2C)c(OC)c1	none
C[C@H]1CN([C@@H](C)CO)C(=O)c2cc(-c3ccncc3)cnc2O[C@@H]1CN(C)C(=O)CN1CCOCC1	none (no result: T cruzi growth-1)
COc1ccc2c3c([nH]c2c1)[C@H](CO)N(C(C)=O)CC31CCN(Cc2ccccc2Cl)CC1	none (no result: T cruzi growth-1)
C[C@@H]1CCCCO[C@@H](CN(C)C(=O)Nc2ccc(C(F)(F)F)cc2)[C@H](C)CN([C@@H](C)CO)C(=O)c2cc(NC(=O)NC3CCCCC3)ccc2O1	T cruzi growth-1 inconclusive | T cruzi growth-2 101 | T cruzi growth-3 inactive | 3T3 cytotox inactive | NIH3T3 tox 2 inactive
CC(=O)NC[C@H]1[C@H](c2ccc(C3=CCCC3)cc2)[C@H](CO)N1C(=O)NC(C)C	none
CCCC#Cc1ccc2c(c1)O[C@@H](CN(C)Cc1ccncc1)[C@@H](C)CN([C@@H](C)CO)S2(=O)=O	T cruzi growth-1 113 | T cruzi growth-2 102 | T cruzi growth-3 96 | 3T3 cytotox inactive | NIH3T3 tox 2 100
C[C@@H]1CCCCO[C@H](CN(C)S(=O)(=O)c2ccc(F)cc2)[C@H](C)CN([C@H](C)CO)C(=O)c2cc(NC(=O)Nc3ccc(F)cc3)ccc2O1	T cruzi growth-1 101 | T cruzi growth-2 96 | T cruzi growth-3 110 | 3T3 cytotox inactive | NIH3T3 tox 2 40
C[C@@H]1CN([C@@H](C)CO)S(=O)(=O)c2ccc(-c3cccc(F)c3)cc2O[C@@H]1CN(C)C(=O)c1cccc(F)c1	none
COCC#Cc1ccc2c(c1)O[C@@H](CN(C)C(=O)c1ccccc1F)[C@@H](C)CN([C@H](C)CO)S2(=O)=O	none
COc1ccc2c3c(n(C)c2c1)[C@@H](CO)N(C(=O)CN(C)C)CC31CCN(C(=O)CN(C)C)CC1	none (no result: T cruzi growth-1)
COc1cccc(C#Cc2ccc([C@@H]3[C@@H](CO)N(C(=O)C4CC4)[C@H]3C#N)cc2)c1	none
O=C(Nc1ccccc1F)N[C@@H]1CC[C@@H](CCNS(=O)(=O)c2ccc(F)cc2)O[C@H]1CO	none (no result: Pf Dd2 growth, T cruzi growth-1)
C/C=C/c1ccc([C@H]2[C@@H](CO)N(S(=O)(=O)c3cccc(F)c3)[C@H]2C#N)cc1	T cruzi growth-1 111 | T cruzi growth-2 inactive | T cruzi growth-3 inactive | 3T3 cytotox inactive | NIH3T3 tox 2 inactive
COc1ccc(CN(C)C[C@H]2Oc3ccc(NC(=O)C4CC4)cc3C(=O)N([C@@H](C)CO)C[C@H]2C)cc1	none
Cc1ccccc1S(=O)(=O)N1[C@@H](C#N)[C@@H](c2ccc(-c3ccccc3)cc2)[C@@H]1CO	T cruzi growth-1 102 | T cruzi growth-2 101 | T cruzi growth-3 103 | 3T3 cytotox 50 | NIH3T3 tox 2 73
C[C@@H]1CCCCO[C@@H](CN(C)CC2CCCCC2)[C@@H](C)CN([C@@H](C)CO)C(=O)c2cc(NC(=O)Nc3ccc4c(c3)OCO4)ccc2O1	none
CC(C)CC#Cc1ccc2c(c1)O[C@@H](CN(C)C(=O)C1CC1)[C@H](C)CN([C@@H](C)CO)S2(=O)=O	T cruzi growth-1 104 (no result: C diff HTS) | T cruzi growth-2 104 | T cruzi growth-3 inactive | 3T3 cytotox inactive | NIH3T3 tox 2 55
Cc1noc(C)c1S(=O)(=O)Nc1ccc2c(c1)C(=O)N([C@H](C)CO)C[C@H](C)[C@H](CN(C)Cc1ccc(C(=O)Nc3ccccc3N)cc1)O2	none (no result: T cruzi growth-1)
O=C(C[C@H]1CC[C@H](NC(=O)CC2CC2)[C@@H](CO)O1)NCc1ccc(-c2ccccc2)cc1	none
O=C(c1ccccc1)N1CC[C@@H]2[C@@H](CO)Nc3ccc(-c4ccc(F)cc4)cc3[C@@H]21	Pf Dd2 growth inconclusive
C[C@@H]1CN([C@H](C)CO)C(=O)c2cc(NC(=O)CCN3CCOCC3)ccc2O[C@H]1CN(C)C(=O)Nc1ccc(C(F)(F)F)cc1	none
CO[C@@H](CN(C)C(=O)Nc1ccc(F)cc1)[C@@H](C)CN(Cc1ccccc1Cl)[C@@H](C)CO	none (no result: C diff HTS)
C[C@H](CO)N1C[C@H](C)[C@@H](CN(C)C(=O)Nc2ccc(F)cc2)Oc2ccc(NS(=O)(=O)c3ccc(F)cc3)cc2CC1=O	none
CO[C@@H]1CN(C)C(=O)c2ccc(NS(=O)(=O)c3cccc(Cl)c3)cc2OC[C@@H](C)NC[C@H]1C	none (no result: C diff HTS)
CCCC#Cc1ccc2c(c1)O[C@H](CN(C)Cc1ccncc1)[C@H](C)CN([C@@H](C)CO)S2(=O)=O	T cruzi growth-1 118 | T cruzi growth-2 inactive | T cruzi growth-3 inactive | 3T3 cytotox inconclusive | NIH3T3 tox 2 41
C[C@H](CO)N1C[C@H](C)[C@H](CN(C)C(=O)Nc2ccc(F)cc2)Oc2c(NC(=O)Nc3cccc4ccccc34)cccc2C1=O	T cruzi growth-1 inconclusive | T cruzi growth-2 109 | T cruzi growth-3 inactive | 3T3 cytotox 37 | NIH3T3 tox 2 95

Screening data: PubChem BioAssay, Broad Institute
